Shown are actives, neighbours in structure and some others; about 7.3% of the full set was active somewhere.
FLuc counter: counter-screen for miR-21 project: firefly luciferase inhibitors or activators. P08659. purified FLuc, Km substrates, luminescence inhibition. Potency, µM (titrated, usually from 57.5 µM), without a hit: top-dose activity change, negative = inhibition, usual class: inhibitors. hit rate 6.9% among 360,000. AID 588342;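 note: plate controls were vehicle for no effect and reference inhibitor for full effect; nearly all actives have a fitted effect of over 55% in size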
Target sequence (P08659 whole entry, looked up): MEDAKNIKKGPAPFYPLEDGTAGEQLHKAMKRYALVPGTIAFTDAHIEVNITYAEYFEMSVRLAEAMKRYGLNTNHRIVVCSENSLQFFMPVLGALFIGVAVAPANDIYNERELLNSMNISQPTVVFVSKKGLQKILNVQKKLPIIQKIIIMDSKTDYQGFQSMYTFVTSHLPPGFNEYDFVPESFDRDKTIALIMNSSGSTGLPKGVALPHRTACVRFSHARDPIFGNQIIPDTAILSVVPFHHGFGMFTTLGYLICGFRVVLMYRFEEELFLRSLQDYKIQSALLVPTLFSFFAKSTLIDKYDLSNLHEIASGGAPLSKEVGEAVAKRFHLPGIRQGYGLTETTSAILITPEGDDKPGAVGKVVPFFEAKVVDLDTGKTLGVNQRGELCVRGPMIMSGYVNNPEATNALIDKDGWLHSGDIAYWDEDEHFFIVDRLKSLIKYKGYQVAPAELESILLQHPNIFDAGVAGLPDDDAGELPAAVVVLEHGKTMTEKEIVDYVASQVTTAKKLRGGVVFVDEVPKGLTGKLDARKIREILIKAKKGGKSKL
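Purified P. pyralis luciferase (10nM final) with 10uM D-luciferin and 10uM ATP (Km levels) in 50mM Tris acetate pH 7.5, 10mM Mg acetate, 0.01% Tween-20, 0.05% BSA; qHTS 6-point titration, ~60 µM downward; luminescence read.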
SMN2 splice enh: increases expression of the SMN2 splice variant; HEK293 SMN2-luciferase splicing reporter, luminescence, 30-36 h; Potency, µM (highest dose often 46.1 µM), for the others: at the highest dose activity change, positive = activation, actives largely listed as activators; hit rate 2.8% among 210,000; note: % of control where 0% means no effect; nearly all actives have a fitted effect of over 55% in size
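HEK293 cells carry an SMN2 […]–luciferase reporter in which exon 7 inclusion puts luciferase in frame. Cells were plated 10-12 h before compound addition, then incubated 30-36 h at 37C. ONE-Glo luminescence was read; sodium butyrate at 4.5 mM final served as control.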
NPC1 prom act: activates the NPC1 promoter; hit rate 2.4% among 320,000; Potency, µM (titrated, usually from 9.22 µM), for inactives: top-dose activation, hits mostly activators; AID 485313; Huh7 NPC1 promoter luciferase reporter, 24 h; note: % of control where 0% means no effect; nearly all actives have a fitted effect of over 60% in size
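Luciferase expression driven by the NPC1 promoter was measured in stably transfected Huh7 cells after a 24 h compound incubation, using a luciferase reagent and a luminescence read.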
Rab9 prom act: activators of Rab9 promoter; Huh7 Rab9 promoter-luciferase reporter, luminescence, 24 h; Potency, µM (top dose mostly 9.22 µM), without a hit: top-dose activation, negative = inhibition, hits mostly activators; hit rate 2.8% among 320,000; AID 485297; note: % of control where 0% means no effect; nearly all actives have a fitted effect of over 60% in size
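Promoter activation is measured as luciferase luminescence in Huh7 cells stably transfected with a Rab9 promoter–luciferase construct, following 24 h compound exposure at 37 °C and 10 min reagent incubation at ambient temperature.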
KinaseGlo FLuc: counter-screen: inhibitors of Kinase-Glo firefly luciferase; Q27757; AID 1379; Kinase-Glo luciferase, ATP luminescence, 8 min; hit rate 0.28% among 200,000; Potency, µM (series often up to 38.3 µM), without a hit: at the top dose activity change, negative = inhibition, most hits filed as inhibitors; note: % is set by controls: 0 for no effect and ±100 for the full control effect; nearly all actives have a fitted effect of over 60% in size
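Kinase-Glo luciferase light output from ATP and luciferin was measured with 10 uM ATP, within the enzyme's linear range. Buffer: 50 mM imidazole pH 7.2, 50 mM KCl, 7 mM MgCl2, 0.01% Tween 20, 0.05% BSA; luminescence read after 8 min at ambient temperature.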
* = called active by the depositor; ? = inconclusive; . = no result given; [ ] = dose if it differs, or a comment. Calls come from the whole dose curve; as a rule, active = well fitted curve in the direction sought with a large enough effect; inconclusive = small, poorly fitted or top-dose-only effect, or another doubt; inactive = no such curve, though single readings can be large; an effect the other way counts as inactive or inconclusive. Potency is the fitted concentration of half-maximal effect.

SMILES	FLuc counter	SMN2 splice enh	NPC1 prom act	Rab9 prom act	KinaseGlo FLuc
Cn1c(-c2ccc(CN3CCCCC3)o2)nc2ccccc21	15µM*	13µM*	?	?	-8%
c1cc(CSc2ncnc3nc[nH]c23)ccn1	.	-7%[9.22 µM]	.	.	-5%[7.66 µM]
COc1cc(C(=O)N2CCNC(=O)C2CC(=O)Nc2ccc(C)c(C)c2)cc(OC)c1OC (centres undefined)	6%	-4%	.	.	.
CCC(C)c1ccccc1NC(=O)c1cc2cccc([N+](=O)[O-])c2[nH]1 (centres undefined)	?	.	18%	0%	.
CCOc1ccc2ncc3c(-c4ccc(C)cc4)nn(-c4cccc(F)c4)c3c2c1	0%	-1%	.	.	.
CCOCC(=O)O	.	-11%	.	.	.
COc1cc(NC(=O)c2ccc(C)c(Cl)c2)ccc1NC(=O)c1cc2ccccc2o1	3%	7%	.	.	.
NC(=S)N/N=C/c1ccc(-c2ccc(SC(F)F)cc2)o1	24µM*	.	0%	0%	.
N=C1[C@@H](O)[C@]2(I)c3ccccc3N3C(=N)[C@H](O)[C@@H]4c5ccccc5N1[C@@H]4[C@@H]32	.	-4%[9.22 µM]	.	.	-3%[7.66 µM]
Cc1ccc2nc(CCc3nc4ccc(C)cc4o3)oc2c1	-2%	-3%	-2%	8%	-3%
COc1cccc(OCc2cc(C(=O)N3CCN(c4ccccc4O)CC3)no2)c1	12µM*	.	2.8µM*	3.2µM*	.
O=C(Nc1ccc(-c2nc3ccccc3o2)c(O)c1)c1cc(Cl)ccc1Cl	?	5%	.	.	.
O=C(O)CCC(=O)Nc1ccccc1C(=O)Nc1ccccc1	0%	1%	2%	-2%	1%
CCOC(=O)c1cnc2c(ccc3ccccc32)c1Cl	3µM*	.	-3%	5%	.
CCCCOC(=O)c1c(N)n(-c2ccc(OC)cc2OC)c2nc3ccccc3nc12	-4%	2%	.	.	.
O/N=C1/CC/C(=N\O)c2nn(-c3ccccc3)nc21	?	?	18%	24%	?
COc1ccc(CNC(=O)c2c(C)nc3ccccn23)cc1	1%	-66%	-1%	-2%	-2%
CC1Oc2ccccc2C=C1/C=N\NC(=O)c1cccnc1 (centres undefined)	17µM*	.	18%	15%	.
CC(C)(C)NC(=O)C1CCN(c2nc3ccccc3nc2C(F)(F)F)CC1	-7%	.	.	.	.
CC1CCc2c(sc(NC(=O)c3cc4nc(-c5ccc(Cl)cc5)cc(C(F)(F)F)n4n3)c2C#N)C1 (centres undefined)	2%	5%	.	.	.
Brc1cccc(-c2nc(-c3ccncc3)no2)c1	7.6µM*	27%	3.2µM*	5µM*	-6%
OCC(O)/C=N/Nc1nc2ccccc2s1 (centres undefined)	-8%	?	16%	13%	2%
CC1CCc2nc(NC(=O)C3COc4ccccc4O3)sc2C1 (centres undefined)	0.54µM*	-51%	?	?	-4%
COc1cccc(-c2nn(-c3ccccc3)cc2CO)c1	13µM*	6%	.	.	5%
Cc1cc(C(=O)COC(=O)c2cccn2C)c(C)n1Cc1ccco1	0.6µM*	?	0.79µM*	0.63µM*	-14%
SMILES	FLuc counter	SMN2 splice enh	NPC1 prom act	Rab9 prom act	KinaseGlo FLuc
Cc1ccc(NC(=O)N2CCC(c3ccccc3)C2)cc1C (centres undefined)	4.8µM*	13µM*	1.4µM*	0.79µM*	0%
O=C(N/N=C\c1cccc(OC(=O)c2ccco2)c1)c1ccc2c(c1)OCO2	1.7µM*	?	24%	25%	-3%
CCOc1ccc(C(=O)NCCn2cc(SCC(=O)Nc3cc(C)on3)c3ccccc32)cc1	12µM*	-23%	0%	1%	-3%
Cc1nc2ccc(NC(=O)c3cccs3)cc2s1	17µM*	.	3.5µM*	2.5µM*	.
O=C(Nc1cccnc1)c1cc(-c2ccco2)on1	6µM*	-3%	0%	0%	-9%
O=C(Nc1noc2ccccc12)c1c(F)cccc1F	7.6µM*	22µM*	.	.	.
COc1ccc(-c2cc3c(=O)n(CC(=O)NCc4ccc(Cl)cc4)ncn3n2)cc1	6%	.	11%	29%	.
CC(C)(C)c1csc(NC(=O)c2ccc(Cl)s2)n1	6.7µM*	-17%	?	?	2%
Nn1c(SCc2ccccc2F)nnc1-c1ccccn1	15µM*	.	4µM*	1.4µM*	.
CCOc1ccccc1NC(=O)C1CCN(S(=O)(=O)c2ccc3[nH]c4c(c3c2)CCCCC4)CC1	-2%	.	.	.	.
COc1ccccc1C(=O)Nc1ccc2c(c1)nc(CCNC(C)=O)n2C	15µM*	?	?	?	-3%

Screening data as filed in PubChem BioAssay.
